From PubChem
GLP1R cytotox – qHTS of GLP-1 Receptor Inverse Agonists: Cytotox Screen; HEK293 cAMP-luciferase reporter cells, luminescence, 24 h; actives 0.13% (n = 410,000); Potency, µM (titrated, usually from 38.3 µM), for the others: at the top dose activity change, negative = inhibition, most hits filed as inhibitors;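 further: loss of luciferase light is scored as toxicity; on the % scale 0 is the no-effect control and ±100 the full control effect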
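Cells in DMEM/10% Nu serum/1% pen-strep, 1536-well format. Pre-incubated 12 h, dosed with 23 nL compound, incubated a further 24 h. Luciferase detection, 12 min at room temp, luminescence.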
RGS4 inh – Inhibitors of Regulator of G Protein Signaling (RGS) 4: qHTS | Regulator of G-protein signaling 4 (Homo sapiens), P49798 | Transcreener GDP fluorescence polarization, RGS4-accelerated GTP hydrolysis | Potency, µM (top dose mostly 114 µM), inactives show top-dose activity change, negative = inhibition, actives largely listed as inhibitors | actives 0.039% (n = 390,000); further: on the % scale 0 is the no-effect control and ±100 the full control effect; nearly all actives have a fitted effect of over 75% in size
Target sequence (P49798 whole entry, looked up): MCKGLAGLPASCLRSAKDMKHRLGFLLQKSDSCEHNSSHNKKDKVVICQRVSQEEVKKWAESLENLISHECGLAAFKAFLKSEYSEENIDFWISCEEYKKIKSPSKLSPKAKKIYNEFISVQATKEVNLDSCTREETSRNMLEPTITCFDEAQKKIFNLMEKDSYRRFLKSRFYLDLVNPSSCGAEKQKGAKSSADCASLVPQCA
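MLSMR compounds (23 nl, pin-transferred) preincubated 10 min at room temperature with a 500nM (2x) first reagent, then RGS4 at 900nM (2x) plus Transcreener GDP mix added; fluorescence polarization (620/688 nm) read before and after 90 min at 30 °C.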
GCN5L2 inh – qHTS Assay for Inhibitors of GCN5L2; actives 0.21% (n = 390,000); Potency, µM (doses to about 58.9 µM), inactives show top-dose activity change, negative = inhibition, usual class: inhibitors; AID 504327, 2011; GCN5L2 HAT assay, ThioGlo1 CoA-SH fluorescence; Histone acetyltransferase KAT2A (Homo sapiens), Q92830; further: on the % scale 0 is the no-effect control and ±100 the full control effect
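ThioGlo1-coupled HAT assay: 20nM GCN5L2, 70uM acetyl-CoA, 75uM H3(1-25) peptide, pH 7.5. Fluorescence read at 340/540nm at start and after 20 min at room temperature.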
GLP1R inv ag – qHTS of GLP-1 Receptor Inverse Agonists (Inhibition Mode). actives 1.6% (n = 410,000). Glucagon-like peptide 1 receptor (Homo sapiens), P43220. AID 624417, 2012. Potency, µM (top dose mostly 38.3 µM), for inactives: at the top dose activity change, negative = inhibition, usual class: inhibitors. HEK293 GLP-1R CRE-luciferase, luminescence, 24 h; GLP-1R form is constitutively active; further: on the % scale 0 is the no-effect control and ±100 the full control effect; nearly all actives have a fitted effect of over 55% in size
Target sequence (P43220 whole entry, looked up): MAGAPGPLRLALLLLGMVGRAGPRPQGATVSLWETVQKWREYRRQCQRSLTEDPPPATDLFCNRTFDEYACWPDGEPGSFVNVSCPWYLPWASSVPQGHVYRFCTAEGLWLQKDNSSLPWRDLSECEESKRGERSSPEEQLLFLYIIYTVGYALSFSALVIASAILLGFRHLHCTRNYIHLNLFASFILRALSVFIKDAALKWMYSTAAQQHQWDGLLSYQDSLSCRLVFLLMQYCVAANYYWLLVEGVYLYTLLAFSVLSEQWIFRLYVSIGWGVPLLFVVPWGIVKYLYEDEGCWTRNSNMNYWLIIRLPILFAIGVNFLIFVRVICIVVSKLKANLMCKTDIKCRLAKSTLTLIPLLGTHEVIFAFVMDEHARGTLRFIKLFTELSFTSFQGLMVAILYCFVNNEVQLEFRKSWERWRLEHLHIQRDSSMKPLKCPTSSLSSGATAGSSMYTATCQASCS
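Readout was luciferase luminescence, measured 12 min after detection reagent at room temperature. Beforehand, GLP-1R reporter HEK293 cells had sat 12 h, then received compounds for 24 hr at 37 deg C.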
GLP-1R agonist – qHTS of GLP-1 Receptor Agonists; Glucagon-like peptide 1 receptor (Homo sapiens), P43220; HEK293 GLP-1R CRE-luciferase, luminescence, 4-6 h; cells express a hypersensitive GLP-1R form; Potency, µM (highest dose often 45.6 µM), for the others: at the highest dose activation, most hits filed as activators; actives 0.007% (n = 380,000); AID 624172, 2012; further: % of control where 0% means no effect
PTHR1 agonist – qHTS for PTHR1 Agonists: Primary Screen; Parathyroid hormone/parathyroid hormone-related peptide receptor (Homo sapiens), Q03431; HEK293 GP2 PTHR1 cells, GloSensor cAMP luminescence, 1 h; Potency, µM (top dose mostly 115 µM), for inactives: at the top dose activation, usual class: activators; actives 0.075% (n = 410,000); AID 743266, 2014; further: nearly all actives have a fitted effect of over 55% in size
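HEK-293-derived GP2 cells expressing PTHR1 and a GloSensor cAMP reporter, 3,000/well, plated overnight, given luciferin plus IBMX (each 0.5 mM as added) for 1 h at 37 °C, then compound for 1 h at 37 °C. Luminescence was read after 15 min at room temperature.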
* hit, by the source's call; i = inactive; ? = inconclusive; . = no result given; [ ] = another dose, or the depositor's remark. Hits are enriched below; roughly 1.8% of the tested compounds scored in any of these assays. The call rests on the fitted dose curve; in most records, active means well fitted curve in the direction sought with a large enough effect; inconclusive means small, poorly fitted or top-dose-only effect, or another doubt; inactive means no such curve, though single readings can be large; an effect the other way counts as inactive or inconclusive. Potency means the concentration at half of the fitted maximal effect.

SMILES	GLP1R cytotox	RGS4 inh	GCN5L2 inh	GLP1R inv ag	GLP-1R agonist	PTHR1 agonist
CCOC(=O)Cn1nc(-c2ccc(F)cc2)cc(Cc2ccccc2)c1=O	32%	22%	24%	11µM*	20%	i
OCCN(CCO)CC(O)COc1ccc(C23CC4CC(CC(C4)C2)C3)cc1 (stereo not given)	?	-4%	-4%	2.8µM*	?	-1%
COc1ccccc1/C=C/C1(C(=O)NC2CCCC2)CC(=O)N1c1ccccc1 (stereo not given)	-21%	14%	4%	3.2µM*	8%	i
N#C/C(=C\c1c(N2CCCCCC2)nc2ccccn2c1=O)C(=O)NC1CCS(=O)(=O)C1 (stereo not given)	6%	-13%	0%	-8%	14%	-12%
COc1cccc2c1[C@@H]1CN(CCCCn3c(=O)[nH]c4c(sc5ncc(-c6ccccc6)nc54)c3=O)C[C@@H]1CO2	-22%	?	-18%	10µM*	-3%	26%
COc1ccc(OC)c(NC(=O)Nc2nc(C(N)CCc3ccccc3)cs2)c1 (stereo not given)	2%	.	.	?	-4%	-7%
S=c1nc(C2CC2)n(-c2ccccc2)[nH]1	-3%	0%	-16%	15%	5%	-11%
CC(=O)N1CC(c2ccccc2)C(c2ccc(Cl)cc2)=N1 (stereo not given)	-5%	19%	-8%	?	30%	i
Cc1ccc(N/N=C(\C#N)C(N)=S)cc1C	?	?	-21%	0.28µM*	7%	-34%
COc1cc2c(cc1NC(=O)Nc1ccc(C)cc1)oc1ccccc12	-18%	-20%	2%	1.8µM*	-3%	-16%
Cc1cccc(N2CCN(C(=O)CCc3nc4ccccc4c(=O)[nH]3)CC2)c1C	?	2%	-8%	?	1%	i
CC[n+]1c(/C=C2\Sc3ccccc3N2C)ccc2cccc(C)c21	?	-13%	-3%	13µM*	-3%	-39%
COc1ccc(/C=N/Nc2cc(C)nc(-n3nc(C)cc3C)n2)c(OC)c1	?	-22%	-14%	1.3µM*	-7%	-41%
CCN(CC)CCN(Cc1cc2cc(C)ccc2[nH]c1=O)C(=O)Nc1ccccc1OC	?	-9%	-1%	13µM*	-9%	-20%[57.5 µM]
CCc1ccc(NC(=O)CCc2ccc(CC)o2)cc1	-21%	-12%	-17%	10µM*	-2%	-29%
COc1ccc2oc(C(=O)NCc3ccccc3CN3CCCC3)c(C)c2c1	14%	-1%	-1%	?	10%	i
CCN1CCN(CC(=O)Nc2cc(S(=O)(=O)N(CC)c3ccccc3)ccc2Cl)CC1	?	3%	1%	10µM*	8%	-24%
Cc1cccc(N2CCN(C(=S)c3ccc4c(c3)OCO4)CC2)c1	?	?	.	11µM*	8%	-15%
CCC1CCc2sc(C(=O)OCC(=O)N(CCOC)c3c(N)n(Cc4ccccc4)c(=O)[nH]c3=O)cc2C1 (stereo not given)	?	-3%	0%	?	3%	-3%
OCC1(Cc2ccccc2Cl)CCN(C/C=C/c2ccccc2)CC1	-22%	13%	-11%	10µM*	6%	i
COc1ccc(NC(=O)Nc2cc3oc4ccccc4c3cc2OC)cc1	10%	-6%	-4%	?	-11%	i
CCN(Cc1ccccc1)c1ccc(/C=N/N=C(N)N)cc1	-25%	4%	-3%	10µM*	-18%	-37%
CC1(C)CC(NS(=O)(=O)c2ccc(C(C)(C)C)cc2)CC(C)(C)N1	-14%	-9%	-8%	3.5µM*	3%	-5%
CC[C@H](C)[C@H](NC(=O)[C@H](C)NC(=O)[C@@H](N)C(C)C)C(=O)N[C@H](C(=O)N[C@H](C(=O)N[C@@H](CC(C)C)C(=O)N[C@H](C(=O)N[C@@H](CCCCN)C(=O)O)C(C)C)C(C)C)[C@@H](C)O	.	.	55%	.	.	.
COc1ccc(N2C(=O)NC(NC(=O)c3ccncc3)(C(F)(F)F)C2=O)cc1 (stereo not given)	-6%	7%	0%	1%	-2%	i
SMILES	GLP1R cytotox	RGS4 inh	GCN5L2 inh	GLP1R inv ag	GLP-1R agonist	PTHR1 agonist
Cn1c(Sc2ccc(Cl)cc2)c(C=O)c2ccccc21	?	-4%	-2%	3.2µM*	-35%	-38%[57.5 µM]
CN1C(=O)[C@H]2[C@@H](c3ccccc3)N[C@]3(CCCN(Cc4ccc(F)cc4)C3=O)[C@H]2C1=O	7%	.	.	-1%	-8%	i
O=c1[nH]c(SCc2ccccc2Cl)nc2c1CCC2	9%	15%	1%	0%	15%	-19%
O=C1CC(c2ccccc2)Sc2ccccc2N1Cc1ccccc1F (stereo not given)	-7%	15%	-3%	10µM*	-1%	-26%
CCOc1cc2[nH]c(=S)n(CCC(=O)NC3CCCCC3)c(=O)c2cc1OCC	3%	.	.	-8%	-4%	?
O=[N+]([O-])c1ccc(-c2nc(-c3cccs3)c(-c3cccs3)[nH]2)cc1	?	-13%	-4%	3.2µM*	-5%	-20%
COc1ccc([C@H]2C[C@H](O)[C@@H](n3cc(-c4ccc(F)cc4)nn3)CN2C(=O)C2CCCCC2)cc1	-2%	.	.	-27%	3%	-23%
Cc1ccc(S(=O)(=O)NCC(=O)NCC(=O)N(C)Cc2ccc(Br)s2)cc1C	-1%	.	.	?	-1%	-3%
COc1ccc(-n2cc(-c3ccccc3)c3c(NCCc4ccc(OC)c(OC)c4)ncnc32)cc1	-11%	2%	0%	?	.	i
O=C(NCc1cccnc1)c1cc(C2CCCN(C(=O)c3cccs3)C2)on1 (stereo not given)	5%	.	.	-27%	11%	-16%
CN(C)CC(O)Cn1c2ccc(Br)cc2c2cc(Br)ccc21 (stereo not given)	.	0.67µM*	?	.	.	.
O=C(Nc1ccc2c(c1)OCCO2)C(C1CC1)N1CCN(c2ccc(C(F)(F)F)cn2)CC1 (stereo not given)	-26%	.	.	?	-5%	-23%
COc1ccc(/[N+]([O-])=C/c2ccoc2)cc1	-1%	?	-4%	-8%	0%	-78%
